Compound activity from PubChem BioAssay.
EBI2 block: EBI2 receptor antagonists, beta-arrestin recruitment, primary screen, cell-based, luminescence, 7a,25-OHC stimulation, uHTS; AID 651636, 2012; hit rate 0.81% among 360,000; inhibition, % at 5 µM; 7a,25-OHC stimulated; in the data active = inhibition above about 38%;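 note: enzyme fragment complementation signal reports receptor beta-arrestin coupling in cells; 0% = agonist plus DMSO wells and 100% = wells without agonist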
SENP8 block-1: SENP8 protease inhibitors, primary screen, biochemical, luminescence | Sentrin-specific protease 8 (Homo sapiens), Q96LD8 | purified SENP8, Z-RLRGG-aminoluciferin cleavage | inhibition, % at 10 µM | hit rate 1.2% among 330,000; in the data active = inhibition above about 50%
SENP6 block: SENP6 protease inhibitors, primary screen, biochemical, luminescence, uHTS | Sentrin-specific protease 6 (Homo sapiens), Q9GZR1 | Recombinant SENP6 catalytic domain, aminoluciferin luminescence | inhibition, % at 10 µM | hit rate 1.8% among 330,000;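 active = inhibition above about 50% at the single tested dose, limit read from the data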;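 note: plate controls were DMSO wells with enzyme for no effect and DMSO wells lacking enzyme for full effect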
AHR activator: AHR activators, primary screen, cell-based, luminescence, luciferase reporter, human; AHR-responsive luciferase reporter cells; hit rate 2.5% among 320,000; activation, % at 5 µM; AID 2796, 2010; in the data active = activation above about 47%;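 note: 0% = vehicle wells and 100% = reference agonist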
Target sequence (P35869 whole entry, looked up): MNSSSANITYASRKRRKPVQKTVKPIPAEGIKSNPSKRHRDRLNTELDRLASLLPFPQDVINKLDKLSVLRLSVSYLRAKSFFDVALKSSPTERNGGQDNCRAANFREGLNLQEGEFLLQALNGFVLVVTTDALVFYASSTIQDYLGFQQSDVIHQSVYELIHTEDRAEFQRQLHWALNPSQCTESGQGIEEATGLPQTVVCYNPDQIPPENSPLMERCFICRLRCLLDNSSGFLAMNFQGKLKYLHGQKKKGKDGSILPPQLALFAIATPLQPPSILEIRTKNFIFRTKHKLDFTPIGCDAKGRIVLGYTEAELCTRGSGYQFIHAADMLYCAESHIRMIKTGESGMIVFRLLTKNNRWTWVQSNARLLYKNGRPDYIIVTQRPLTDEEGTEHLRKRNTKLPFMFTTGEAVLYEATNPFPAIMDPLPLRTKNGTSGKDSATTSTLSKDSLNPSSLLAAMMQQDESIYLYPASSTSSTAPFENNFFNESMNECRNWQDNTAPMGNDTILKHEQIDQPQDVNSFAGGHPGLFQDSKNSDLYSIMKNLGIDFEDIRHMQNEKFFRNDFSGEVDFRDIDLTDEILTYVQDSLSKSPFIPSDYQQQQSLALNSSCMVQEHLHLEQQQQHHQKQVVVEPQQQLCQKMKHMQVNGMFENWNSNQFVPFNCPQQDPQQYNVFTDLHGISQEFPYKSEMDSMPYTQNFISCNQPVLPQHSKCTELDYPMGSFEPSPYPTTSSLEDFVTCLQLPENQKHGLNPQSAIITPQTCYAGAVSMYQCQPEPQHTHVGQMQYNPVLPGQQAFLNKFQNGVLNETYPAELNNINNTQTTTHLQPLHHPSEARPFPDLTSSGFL
SENP8 block-2: human SENP8 protease inhibitors, primary screen, biochemical, fluorescence, Nedd8 protein substrate, uHTS; hit rate 0.64% among 360,000; recombinant SENP8; inhibition, % at 20 µM; Sentrin-specific protease 8 (Homo sapiens), Q96LD8; AID 602440, 2012; in the data active = inhibition mostly above about 40%, no sharp cut-off; inactive = mostly below about 27%
SENP7 block: SENP7 protease inhibitors, primary screen, biochemical, luminescence, uHTS | hit rate 1.5% among 330,000 | inhibition, % at 5 µM | recombinant SENP7, Z-RLRGG-aminoluciferin luminescence, 40 min | AID 434973, 2010;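 active = inhibition above about 50% at the single test dose, limit read from the data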;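 note: plate controls were DMSO with enzyme for no effect and no enzyme buffer wells for full effect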
SENP8 confirm: SENP8 protease inhibitors, retest, confirmation, biochemical, luminescence, single concentration; hit rate 40% among 6,200; shares compounds with SENP7 block; Recombinant SENP8, Z-RLRGG-aminoluciferin luminescence, 60 min; inhibition, % at 12.5 µM;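 active = mean inhibition across replicates above about 50%, limit read from the data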
SENP6 confirm: SENP6 protease inhibitors, confirmation, biochemical, luminescence, single concentration; AID 488915, 2010; inhibition, % at 12.5 µM; recombinant SENP6, Z-RLRGG-aminoluciferin luminescence; hit rate 58% among 6,200; shares compounds with SENP7 block
SENP7 conf: SENP7 protease inhibitors, retest, confirmation, biochemical, luminescence, single concentration. shares compounds with SENP7 block. recombinant SENP7, Z-RLRGG-aminoluciferin luminescence, 40 min. inhibition, % at 12.5 µM. hit rate 69% among 6,200
Casp3 SENP sel: caspase-3 protease inhibitors, confirmation, selectivity assay for SENP inhibitor project, biochemical, single concentration; hit rate 60% among 6,200; shares compounds with SENP7 block; inhibition, % at 12.5 µM; AID 488918, 2010; purified caspase-3, Z-DEVD-aminoluciferin luminescence, 60 min;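 active = mean inhibition above about 50%, limit read from the data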;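 note: plate controls were enzyme with DMSO for no effect and wells without caspase-3 for full effect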
Luc interf: counter-screen for SENP inhibitors: luminescence interference. shares compounds with SENP7 block. Pre-incubated SENP8/Z-RLRGG-aminoluciferin, luciferase luminescence interference. AID 488919. inhibition, % at 12.5 µM. hit rate 39% among 6,200;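 active = mean inhibition above about 50% when retested at one dose, limit read from the data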;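 note: plate controls were DMSO wells with completed reaction for no effect and substrate without enzyme for full effect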
Numbers without * were called inactive; nt = no result shown. This is a sample that favours compounds with a hit; in the whole collection about 5% have one here.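 Rule for the calls, unless noted: active = mean inhibition above about 50% in the one-dose retest (limit read from the data); inactive = the rest.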

SMILES | EBI2 block | SENP8 block-1 | SENP6 block | AHR activator | SENP8 block-2 | SENP7 block | SENP8 confirm | SENP6 confirm | SENP7 conf | Casp3 SENP sel | Luc interf
O=C(Nc1ccc(Cl)c(S(=O)(=O)N2CCOCC2)c1)c1cn2ccccc2n1 | 0 | 0 | -12 | 7 | 13 | -14 | nt | nt | nt | nt | nt
Cc1ccccc1-c1nc2sc(-c3ccccc3)cc2c(=O)o1 | 11 | 37 | 80* | 1 | -41 | 84* | -21 | -10 | -7 | 9 | -5
O=C(Nc1nnc(CCc2ccccc2)s1)c1cccc(F)c1 | -7 | 8 | 44 | 3 | 1 | 61* | -1 | -1 | 13 | 21 | 8
O=C(Nc1cc(Cl)ccc1N1CCOCC1)c1ccncc1 | -19 | -1 | -22 | 1 | 3 | 5 | nt | nt | nt | nt | nt
CCOc1cc(NC(=S)NCCCN2CCOCC2)c(OCC)cc1NC(=O)c1ccc(C)cc1 | 18 | -4 | -8 | 0 | 8 | 13 | nt | nt | nt | nt | nt
CC(=O)n1cc([C@H]2C=C(C(=O)O)O[C@@H](OCCCCO)C2)c2ccccc21 | 2 | 1 | -5 | 4 | -38 | 0 | nt | nt | nt | nt | nt
CCOC(=O)c1c(C)cc(C)[nH]c1=O | -13 | -9 | -26 | 0 | -17 | 2 | nt | nt | nt | nt | nt
Clc1ccc(/C=C/c2nc3ccccc3[nH]2)cc1 | 24 | 97* | 98* | -16 | -266 | 100* | 99* | 100* | 103* | 98* | 83*
CCOc1ccc(Br)cc1C(=O)N/N=C/c1c[nH]c2ccccc12 | 15 | 1 | 58* | 47* | -96 | -5 | -6 | -5 | -10 | -7 | -5
CCN(CC)CC(=O)Nc1c(C#N)cnn1-c1ccccc1 | 10 | -3 | -16 | 12 | 16 | 2 | nt | nt | nt | nt | nt
O=c1cc(-c2ccccc2)nc2cc(-c3ccc(F)cc3)[nH]n12 | 7 | 79* | 87* | 52* | -488 | 43 | -4 | 2 | 4 | 12 | 2
Cc1nc(Nc2nc3ccccc3o2)nc(C)c1C | -10 | 47 | 58* | -3 | 13 | 63* | 8 | 52* | 87* | 80* | 20
CCOC(=O)CNC(=O)CSc1nnc(NC(=O)c2ccc3c(c2)OCO3)s1 | 6 | 54* | 54* | 13 | -54 | 79* | 5 | 6 | 19 | 50 | 4
COc1ccc2cc(C(=O)N3CCN(C)CC3)[nH]c2c1 | -12 | -13 | -8 | nt | -74 | 4 | nt | nt | nt | nt | nt
Cc1cnc(C)c(N2CCN(Cc3nc(-c4ccccc4)no3)CC2)n1 | 0 | -8 | -5 | 0 | -41 | -5 | nt | nt | nt | nt | nt
Fc1ccc(-n2nnc(-c3cnc4ccccc4c3)n2)cc1 | 7 | 80* | 93* | 34 | 12 | 96* | 65* | 67* | 26 | 61* | 33
CCOC(=O)C1=C[C@@H](C(C)(C)C)N(S(=O)(=O)c2ccc(C)cc2)[C@H]1c1cccc2ccccc12 | 2 | nt | nt | nt | 10 | nt | nt | nt | nt | nt | nt
CC1CCCCC1NC(=O)c1cc(S(=O)(=O)N2CCCCC2)ccc1N1CCOCC1 (configuration not stated) | 12 | -5 | 5 | -1 | -16 | 1 | nt | nt | nt | nt | nt
COc1ccc2nc(NC(=O)c3cc(C)oc3C)sc2c1 | 6 | 90* | 88* | -7 | -83 | 101* | -20 | 94* | 102* | 96* | 63*
Fc1ccc(-c2nnc(-c3ccc(Cl)cc3)o2)cc1 | 4 | -7 | 24 | -2 | -2 | 56* | 20 | 21 | 39 | 41 | 10
S=C(Nc1ccc2nsnc2c1)N1CCCC1 | -5 | 57* | 83* | 3 | -52 | 54* | 6 | 28 | 24 | 70* | 67*
Cc1ccc(NC(=O)c2ocnc2C)cc1Cl | -8 | 61* | 81* | 12 | 14 | 83* | 76* | 77* | 94* | 83* | 47
CSc1ccc(N=Nc2c(C)[nH]n(C)c2=O)cc1 | 5 | 27 | 44 | 75* | 19 | 53* | 16 | 24 | 45 | 45 | 17
COc1ccc(C(=O)N2CCCC2)cc1 | -6 | -11 | 12 | -1 | 14 | -14 | nt | nt | nt | nt | nt
Cc1nc(SCC(=O)NCCN2C(=O)CSC2=O)nc(C)c1C | -13 | 4 | 0 | 0 | 4 | -3 | nt | nt | nt | nt | nt
SMILES | EBI2 block | SENP8 block-1 | SENP6 block | AHR activator | SENP8 block-2 | SENP7 block | SENP8 confirm | SENP6 confirm | SENP7 conf | Casp3 SENP sel | Luc interf
COc1c2ccoc2nc2c(OC)c(OCC(OC(C)=O)C(C)(C)O)ccc12 (configuration not stated) | -2 | -9 | -17 | 1 | -201 | 10 | nt | nt | nt | nt | nt
O=C(O)C1Cc2ccccc2CN1C(=O)c1ccccc1 (configuration not stated) | -9 | -2 | -2 | 0 | 12 | 5 | nt | nt | nt | nt | nt
CC(C)CNC(=O)c1cccc(NC(=O)COc2ccc([N+](=O)[O-])cc2)c1 | -2 | -4 | -3 | 1 | 2 | 4 | nt | nt | nt | nt | nt
O=C(Nc1cccc(-c2ccc(N3CCCCC3)nn2)c1)c1ccco1 | -1 | 54* | 76* | -10 | -11 | 73* | 77* | 74* | 91* | 75* | 72*
COc1ccc(NC(=O)c2noc3c2CCC3)cc1 | 2 | 71* | 22 | -3 | 18 | 81* | 11 | 77* | 93* | 90* | 79*
CC(=O)Nc1ccc(-c2cn3ccsc3n2)cc1 | -3 | -15 | -6 | -2 | -5 | 12 | nt | nt | nt | nt | nt
CC(C)=CC(=O)Nc1ccc(Br)cc1 | 4 | 16 | 47 | 1 | -4 | 54* | 49 | 48 | 83* | 61* | 60*
O=C(NCCc1ccccc1)c1ccc2c(c1)OCCO2 | 3 | 46 | 72* | -25 | 6 | 80* | 73* | 70* | 89* | 87* | 75*
